Measured values as given in the supplement of paper PMC12282887.
± gives the standard deviation of the averaged measurements.

Test system: E. coli BW25113 marRABp lux reporter
Assay: promoter activity interaction Z-score (Lux/OD deviation from empty-vector control); higher = stronger promoter induction by the compound
Experimental: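 E. coli BW25113 (wild type or ΔmarA/ΔsoxS/Δrob) carrying pTU175 luxCDABE promoter reporters was grown in LB in 384-well plates at 37°C with each of 94 compounds at 4 two-fold concentrations, in biological duplicates. Luminescence and OD600 were read every 30 min for 12 h and integrated as AUC over 8 h (0-8 h WT, 1-9 h mutants). Lux AUC was divided by OD AUC; the interaction score is the residual of a Huber robust fit of each promoter against the empty-vector control, then Z-transformed per promoter.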

COc1ccc2[nH]c([S+]([O-])Cc3ncc(C)c(OC)c3C)nc2c1 (configuration not stated) [Omeprazole]
promoter activity interaction Z-score (21.6 µg/ml, genetic background: wild type): -0.572 ± 0.095 | promoter activity interaction Z-score (21.6 µg/ml, genetic background: ΔmarA): -0.27 ± 0.18 | promoter activity interaction Z-score (21.6 µg/ml, genetic background: Δrob): -0.128 ± 0.18 | promoter activity interaction Z-score (21.6 µg/ml, genetic background: ΔsoxS): -0.226 ± 0.23 | promoter activity interaction Z-score (43.2 µg/ml, genetic background: wild type): -0.301 ± 0.098 | promoter activity interaction Z-score (43.2 µg/ml, genetic background: ΔmarA): -0.0417 ± 0.55 | promoter activity interaction Z-score (43.2 µg/ml, genetic background: Δrob): -0.0764 ± 0.16 | promoter activity interaction Z-score (43.2 µg/ml, genetic background: ΔsoxS): -0.0512 ± 0.083 | promoter activity interaction Z-score (86.4 µg/ml, genetic background: wild type): -0.582 ± 0.15 | promoter activity interaction Z-score (86.4 µg/ml, genetic background: ΔmarA): -0.305 ± 0.32 | promoter activity interaction Z-score (86.4 µg/ml, genetic background: Δrob): -0.229 ± 0.12 | promoter activity interaction Z-score (86.4 µg/ml, genetic background: ΔsoxS): -0.22 ± 0.21 | promoter activity interaction Z-score (172.7 µg/ml, genetic background: wild type): -0.5175 ± 0.0031 | promoter activity interaction Z-score (172.7 µg/ml, genetic background: ΔmarA): -0.6 ± 0.24 | promoter activity interaction Z-score (172.7 µg/ml, genetic background: Δrob): -0.408 ± 0.15 | promoter activity interaction Z-score (172.7 µg/ml, genetic background: ΔsoxS): -0.421 ± 0.089

CC(=O)Oc1ccccc1C(=O)O [Acetylsalicylic acid]
promoter activity interaction Z-score (22.5 µg/ml, genetic background: wild type): 0.161 ± 0.7 | promoter activity interaction Z-score (22.5 µg/ml, genetic background: ΔmarA): 0.108 ± 0.13 | promoter activity interaction Z-score (22.5 µg/ml, genetic background: Δrob): 0.479 ± 0.51 | promoter activity interaction Z-score (22.5 µg/ml, genetic background: ΔsoxS): 0.261 ± 0.009 | promoter activity interaction Z-score (45 µg/ml, genetic background: wild type): 0.512 ± 0.54 | promoter activity interaction Z-score (45 µg/ml, genetic background: ΔmarA): 0.152 ± 0.14 | promoter activity interaction Z-score (45 µg/ml, genetic background: Δrob): 0.623 ± 0.14 | promoter activity interaction Z-score (45 µg/ml, genetic background: ΔsoxS): 0.318 ± 0.23 | promoter activity interaction Z-score (90.1 µg/ml, genetic background: wild type): 0.0791 ± 0.33 | promoter activity interaction Z-score (90.1 µg/ml, genetic background: ΔmarA): -0.0396 ± 0.066 | promoter activity interaction Z-score (90.1 µg/ml, genetic background: Δrob): 0.404 ± 0.071 | promoter activity interaction Z-score (90.1 µg/ml, genetic background: ΔsoxS): 0.469 ± 0.2 | promoter activity interaction Z-score (180.2 µg/ml, genetic background: wild type): 1.81 ± 0.28 | promoter activity interaction Z-score (180.2 µg/ml, genetic background: ΔmarA): 1.65 ± 0.22 | promoter activity interaction Z-score (180.2 µg/ml, genetic background: Δrob): 2.07 ± 0.099 | promoter activity interaction Z-score (180.2 µg/ml, genetic background: ΔsoxS): 1.89 ± 0.43

CCN(CC)CCOC(=O)c1ccc(N)cc1 [Procaine]
promoter activity interaction Z-score (1329.2 µg/ml, genetic background: wild type): 0.474 ± 0.19 | promoter activity interaction Z-score (1329.2 µg/ml, genetic background: ΔmarA): 1.13 ± 0.098 | promoter activity interaction Z-score (1329.2 µg/ml, genetic background: Δrob): -0.044 ± 0.24 | promoter activity interaction Z-score (1329.2 µg/ml, genetic background: ΔsoxS): 0.558 ± 0.086 | promoter activity interaction Z-score (2658.5 µg/ml, genetic background: wild type): 0.562 ± 0.12 | promoter activity interaction Z-score (2658.5 µg/ml, genetic background: ΔmarA): 1.42 ± 0.24 | promoter activity interaction Z-score (2658.5 µg/ml, genetic background: Δrob): -0.0229 ± 0.4 | promoter activity interaction Z-score (2658.5 µg/ml, genetic background: ΔsoxS): 0.555 ± 0.11 | promoter activity interaction Z-score (5317 µg/ml, genetic background: wild type): 0.94 ± 0.094 | promoter activity interaction Z-score (5317 µg/ml, genetic background: ΔmarA): 2.128 ± 0.015 | promoter activity interaction Z-score (5317 µg/ml, genetic background: Δrob): 0.0444 ± 0.17 | promoter activity interaction Z-score (5317 µg/ml, genetic background: ΔsoxS): 0.444 ± 0.23 | promoter activity interaction Z-score (10634 µg/ml, genetic background: wild type): 1.63 ± 0.15 | promoter activity interaction Z-score (10634 µg/ml, genetic background: ΔmarA): 2.15 ± 0.55 | promoter activity interaction Z-score (10634 µg/ml, genetic background: ΔsoxS): 2.04 ± 0.25
